Drawing on PubChem BioAssay (NCATS), this text covers Potency and activation for 25 molecules.

The structures appear in SMILES notation. Inconclusive results are not listed. A call without a number means that no potency is given here. Calls of active or inactive are those of the source. Calls follow the shape of the dose curve; as a rule, active = well fitted activation curve with a large enough effect; inconclusive = small, poorly fitted or top-dose-only effect, or another doubt; inactive = no such curve, though single readings can be large or run the other way.
Potency is read from the fitted curve at half-maximal effect.

This assay deals with Rap guanine nucleotide exchange factor 3 (Homo sapiens) (UniProt O95398). The experiment in a line: Counterscreen qHTS for agonist of cAMP-regulated guanine nucleotide exchange factor 3 (EPAC1) (AID 1645889). Also: nearly all actives have a fitted effect of over 40% in size. To be noted: EPAC1 Rap1B-BODIPY-GDP exchange, fluorescence; series mostly up to 154 µM. In short, it runs like this: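 Measured: fluorescence of BODIPY-GDP bound to Rap1B, which falls as exchange proceeds. Conditions include 50 uM competing GDP, 5 and 30 min reads, and a later cAMP challenge for antagonist detection.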
On the technique in general: The purpose of a counterscreen is to sort out artefacts and off-target activity.
In the case of `C[C@H]1CN([C@@H](C)CO)C(=O)c2cccc(NC(=O)C3CC3)c2O[C@H]1CN(C)S(=O)(=O)c1ccccc1`, the Potency result is “inactive”.

With `C=CCc1ccccc1OCCSc1nc(-c2ccccc2F)nc2cc(=O)[nH]n12`, the Potency result is “inactive”. Consider `CCC(C)n1c(SCC(=O)Nc2ccc3[nH]c(=O)[nH]c3c2)nc2ccccc2c1=O` (stereo not given), for which the activation was 13.5% [at 30.8 µM] (inactive). With `C#Cc1ccc([C@@H]2C=C(C(=O)NCc3ccccc3)O[C@H](OCc3ccc(CO)cc3)C2)cc1`, the Potency entry is “inactive”. As for `Cc1ccc(-c2nnc(Nc3ccc(OCC(N)=O)cc3)c3ccccc23)cc1S(N)(=O)=O`, the Potency result was “inactive”. Consider `CCc1ccc(OCC2c3cc(OC)c(OC)cc3CCN2C(C)=O)cc1` (stereo not given), for which the Potency entry was “inactive”.

As for `CC(=O)c1sc2nc(CSc3nnnn3-c3ccccc3)[nH]c(=O)c2c1C`, the activation is 8.36% [at 30.8 µM] (inactive). On to `O=c1c2ccccc2c(C=Nc2ccc(O)cc2)c(O)n1Cc1ccccc1`, for which the activation was 1.81% [at 30.8 µM] (inactive). For the molecule `COc1ccccc1C1CC(=O)Oc2cc(C)c(Cl)cc21` (stereo not given), the Potency entry was “inactive”.

In the case of `NS(=O)(=O)c1ccc(N/N=C/c2ccccc2C(=O)O)c([N+](=O)[O-])c1`, the Potency entry is “inactive”. Take `Cc1ccc(/C=C/C(=O)Nc2nnc(SCc3ccc(C#N)cc3)s2)o1`: the Potency result is “inactive”.

In the case of `CCOC(=O)C1=C(N)Oc2cc(O)ccc2C1c1ccccc1` (stereo not given), the activation was 10.8% [at 30.8 µM] (inactive). With `CC(=O)c1c(C)[nH]c(C(=O)OCC(=O)c2ccc3c(c2)NC(=O)CO3)c1C`, the Potency entry was “inactive”. For `Cc1ccc(C)c(Nc2cc(C)nc(-c3ccccc3O)n2)c1`, the activation was 7.83% [at 30.8 µM] (inactive).

As to `CC(=O)Nc1ccc(S(=O)(=O)Nc2nc3ccccc3nc2-n2ccc(=NC(=O)c3ccccc3)cc2)cc1`, the activation was 5.94% [at 30.8 µM] (inactive). As to `O=C(N/N=C/c1ccccc1O)c1cccc(C(F)(F)F)c1`, the activation is 8.8% [at 30.8 µM] (inactive). As to `COC(=O)c1c(SC)nc2ccccc2c1OCc1ccc(C)cc1`, the Potency was 17.8 µM (active).

For the molecule `Cc1ccc(C)c(-c2ccc(=O)n(Cc3ccc(F)cc3Cl)n2)c1`, the Potency result was “inactive”. In the case of `CCC(Oc1ccccc1)C(=O)Nc1ccccc1N1CCCC1` (stereo not given), the Potency result was “inactive”. Take `COc1ccc(OC)c(C(=O)/C=C/c2ccccc2C(F)(F)F)c1`: the Potency result was “inactive”. On to `O=C(NCC(c1ccco1)N1CCCCC1)c1cccc(NS(=O)(=O)c2ccc(Br)cc2)c1` (stereo not given), for which the activation is 29.4% [at 30.8 µM] (inactive). Turning to `O=C(O)CCc1ccc(-c2ccc(Br)cc2)n1-c1ccc(O)cc1`, the Potency entry was “inactive”. Consider `Cc1ccc(CN(C(=O)COc2cc(C)c(Cl)c(C)c2)c2ccccn2)o1`, for which the Potency result is “inactive”.

In the case of `CCc1noc(C)c1C(=O)N1CCCSC1=Nc1ccccc1Cl`, the activation is -1.65% [at 30.8 µM] (inactive). For `COc1ccc(Nc2nnc(-c3ccc(O)cc3)c3ccccc23)cc1`, the activation was 26.4% [at 30.8 µM] (inactive).
